{"source": "PubChem BioAssay AID493165", "about": "(National Center for Advancing Translational Sciences (NCATS), 2011)", "note": "Calls of active or inactive are those of the source. Calls come from the whole dose curve; as a rule, active = well fitted curve in the direction sought with a large enough effect; inactive = no such curve, though single readings can be large or run the other way.", "data": [{"experiment": "Retest of LOPAC molecules that induce DNA re-replication in SW480 adenocarcinoma cells.", "conditions": "Hoechst DNA content imaging, 48 h; series mostly up to 45.1 µM", "text": "NIH Molecular Libraries Probe Production Network [MLPCN] NIH Chemical Genomics Center [NCGC] MLPCN Grant: Fast Track K99 CA136555 Assay Provider: Melvin DePamphilis, NICHD, NIH Assay Overview Eukaryotic cells normally restrict genome duplication to once per cell division. When this process is aberrant, DNA re-replication occurs when cells reinitiate DNA replication before the first round of replication is complete. DNA re-replication induces the DNA damage response, arrests cell proliferation, and triggers apoptosis. The cell cycle components cyclin A, Cdt-1, Cdc6 and geminin are critical regulators of this process and their misregulation results in DNA re-replication in normal and cancer cells. To identify compounds that induce re-replication in normal cells, an image-based assay was used to measure DNA content of nuclei, as detected by the fluorescent DNA binding dye, Hoechst. Cell nuclei were imaged by a fluorescence scanning plate imager and compounds that induce DNA re-replication were identified by the increase of nuclei with elevated fluorescence intensity.\nAssay Protocol Summary For screening, 250 cells in 5 uL/well were dispensed into black clear 1536-well plates (Aurora) using a solenoid-based dispenser. Following transfer of 23 nL compound or DMSO vehicle by a pin tool, the plates were incubated 48 hr at 37 C and 5% CO2. After addition of 1 uL/well Hoescht stain, the plates were incubated 40 min at 37 C, 5% CO2 and total intensity of fluorescent objects (nuclei) were enumerated by an Acumen Explorer Ex3 (TTP LabTech) fluorescence scanning plate imager (405 nm excitation, 500-530 nm emission). Keywords: NIH Roadmap, MLPCN, MLI, MLSMR, qHTS, NCGC, DNA replication, cancer", "values": [{"molecule": "CC(C)NP(=O)(NC(C)C)OP(=O)(NC(C)C)NC(C)C", "Potency": "inactive"}, {"molecule": "C=C(C)[C@H]1Cc2c(ccc3c2O[C@@H]2COc4cc(OC)c(OC)cc4[C@@H]2C3=O)O1", "Potency": "1070 nM (active)"}, {"molecule": "COc1cc2c(c(OC)c1OC)-c1ccc(OC)c(=O)cc1[C@@H](NC(C)=O)CC2", "Potency": "33.7 nM (active)"}]}]}
